From PubChem BioAssay (EPA / NIEHS)
“And” between values parts separate entries of the source, which are not always exact repeats. Equal values may be shown once. Where a structure was tested more than once in an assay, its records may differ in their call. The source made the active and inactive calls. The calls were made as follows: active = hit-call score of the fitted dose curve at least 0.9, where 1 is the maximum; inactive = score below 0.9.

Assays:
[1] = ATG_CRE_CIS: Attagene CIS-FACTORIAL HepG2 Assay for human cAMP Responsive Element (CRE) binding protein 3 (AID 2282926); conditions: HepG2 CRE cis-reporter, Attagene multiplexed mRNA; actives raise or lower the signal
Summary of the method: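 Liver-derived HepG2, transfected with a CRE-containing reporter panel, exposed 24 h; transcript levels sized and quantified by capillary electrophoresis of labelled amplicons; signal changes either way referenced to vehicle.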

[2] = biological target: CCAAT/enhancer-binding protein beta (Homo sapiens) (UniProt P17676); test: ATG_C_EBP_CIS: Attagene CIS-FACTORIAL HepG2 Assay for human CCAAT/Enhancer Binding Protein (C/EBP) beta (AID 2282927); conditions: HepG2 Attagene cis-factorial transcription factor reporter; actives raise or lower the signal
Sequence of CCAAT/enhancer-binding protein beta (Homo sapiens) (P17676 whole entry, looked up): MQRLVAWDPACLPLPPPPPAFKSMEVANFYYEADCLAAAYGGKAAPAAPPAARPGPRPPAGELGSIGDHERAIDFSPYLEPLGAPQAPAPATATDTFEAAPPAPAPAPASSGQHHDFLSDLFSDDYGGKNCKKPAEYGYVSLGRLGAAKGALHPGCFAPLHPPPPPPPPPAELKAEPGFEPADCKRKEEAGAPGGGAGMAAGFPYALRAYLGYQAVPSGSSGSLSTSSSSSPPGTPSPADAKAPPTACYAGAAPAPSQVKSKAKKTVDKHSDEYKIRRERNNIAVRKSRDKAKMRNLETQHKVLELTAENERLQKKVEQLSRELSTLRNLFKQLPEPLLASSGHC
Summary of the method: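 RT-PCR/capillary electrophoresis fluorescence of reporter mRNA, 24 h post-dose, in HepG2 cells carrying transfected cis-promoter reporter units. Bidirectional curve fitting against DMSO baseline captures gain or loss of signal.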

[3] = ATG_CMV_CIS: Attagene CIS-FACTORIAL HepG2 Assay for human CMV (Internal Marker) (AID 2282928); conditions: HepG2 CMV promoter reporter, transcription factor profiling; actives raise or lower the signal;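 also: endpoint acts as a background internal control marker rather than a target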
Summary of the method: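 Fluorescence intensity of RT-PCR-derived reporter fragments, resolved by capillary electrophoresis, gives the signal. HepG2 liver cells bearing transfected cis-element reporters were treated 24 h; activity in either direction was fit relative to DMSO-treated controls.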

[4] = ATG_DR4_LXR_CIS: Attagene CIS-FACTORIAL HepG2 Assay for human Liver X Receptor (LXR), DR4 submotif (AID 2282929); conditions: HepG2 Attagene DR4 cis-reporter, mRNA transcription; actives raise or lower the signal
Summary of the method: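 The endpoint is DR4-element-driven reporter transcripts after 24 h chemical exposure of transfected HepG2 cells. These were measured via RT-PCR and capillary electrophoresis, and gain or loss of signal was fitted relative to DMSO controls.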

[5] = biological target: Aryl hydrocarbon receptor (Homo sapiens) (UniProt P35869); test: ATG_Ahr_CIS: Attagene CIS-FACTORIAL HepG2 Assay for human Aryl Hydrocarbon Receptor (Ahr) (AID 2282930); conditions: HepG2 AhR cis-factorial reporter transcription; actives raise or lower the signal
Sequence of Aryl hydrocarbon receptor (Homo sapiens) (P35869 whole entry, looked up): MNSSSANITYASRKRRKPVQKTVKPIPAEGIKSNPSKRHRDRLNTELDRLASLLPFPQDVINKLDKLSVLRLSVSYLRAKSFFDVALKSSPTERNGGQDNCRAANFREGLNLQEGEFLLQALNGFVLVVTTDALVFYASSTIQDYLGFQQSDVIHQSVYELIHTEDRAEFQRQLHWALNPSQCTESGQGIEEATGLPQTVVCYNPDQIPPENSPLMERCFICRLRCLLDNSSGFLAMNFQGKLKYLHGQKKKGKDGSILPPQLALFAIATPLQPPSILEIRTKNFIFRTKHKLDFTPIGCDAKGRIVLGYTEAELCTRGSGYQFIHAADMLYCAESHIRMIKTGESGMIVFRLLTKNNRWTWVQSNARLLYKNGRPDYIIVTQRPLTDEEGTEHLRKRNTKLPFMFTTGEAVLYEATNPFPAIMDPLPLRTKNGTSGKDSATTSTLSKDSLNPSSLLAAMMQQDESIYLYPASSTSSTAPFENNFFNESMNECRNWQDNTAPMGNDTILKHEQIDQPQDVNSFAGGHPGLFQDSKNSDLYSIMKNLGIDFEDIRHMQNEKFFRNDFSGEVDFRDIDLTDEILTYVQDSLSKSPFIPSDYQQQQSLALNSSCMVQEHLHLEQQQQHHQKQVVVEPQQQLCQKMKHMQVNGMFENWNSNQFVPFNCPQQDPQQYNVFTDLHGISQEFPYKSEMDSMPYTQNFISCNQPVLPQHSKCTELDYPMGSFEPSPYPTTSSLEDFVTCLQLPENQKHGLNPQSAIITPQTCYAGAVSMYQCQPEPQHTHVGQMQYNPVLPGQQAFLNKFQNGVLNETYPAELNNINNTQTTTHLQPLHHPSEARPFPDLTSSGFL
Summary of the method: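 HepG2 cells transiently transfected with cis-element-driven multiplexed reporter transcription units; endogenous transcription factor activity measured as reporter mRNA 24 h after dosing. RT-PCR, 6-FAM labelling, HpaI digestion, capillary electrophoresis; bidirectional fitting versus DMSO baseline.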

[6] = ATG_AP_1_CIS: Attagene CIS-FACTORIAL HepG2 Assay for human Activator Protein 1 (AP-1) (AID 2282931); conditions: HepG2 Attagene cis-factorial AP-1 reporter mRNA; actives raise or lower the signal
Summary of the method: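 Readout is reporter transcript level from endogenous transcription factor activity, quantified by RT-PCR with fluorescent primer extension and capillary electrophoresis. Transiently transfected HepG2 cells, 24 h exposure. Curves fitted both directions versus DMSO.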

[7] = ATG_AP_2_CIS: Attagene CIS-FACTORIAL HepG2 Assay for human Activator Protein 2 (AP-2) (AID 2282932); conditions: HepG2 AP-2 cis-reporter, Attagene transcription factor profiling; actives raise or lower the signal
Summary of the method: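 Assay in transfected HepG2 with promoter-regulated reporters, 24 h incubation after dosing. Signal is reporter mRNA fluorescence (RT-PCR, capillary electrophoresis), analysed for both increases and decreases relative to DMSO controls.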

[8] = ATG_BRE_CIS: Attagene CIS-FACTORIAL HepG2 Assay for human Bone Morphogenetic Protein (BMP) Response Element (BRE) (AID 2282933); conditions: HepG2 BMP response element reporter, Attagene transcription factor profiling; actives raise or lower the signal
Summary of the method: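 Multiplexed cis-reporter assay, HepG2, 24 h exposure. mRNA from reporter units quantified via RT-PCR/CE; DMSO baseline; bidirectional curve fit.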

[9] = APR_HepG2_NuclearSize_72hr: Apredica 72-hour HepG2 Assay for Nuclear Size (AID 2282925); conditions: high-content imaging, actives raise or lower the signal
Summary of the method: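 Compounds (0.39–200 uM, final DMSO 0.5%) were applied to HepG2 for 72 hr. Cells were then formaldehyde-fixed, permeabilized and labelled with Hoechst 33342. Nuclear diameter was quantified from six images per well.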

[10] = biological target: Retinoic acid receptor alpha (Homo sapiens) (UniProt P10276); test: ATG_DR5_RAR_CIS: Attagene CIS-FACTORIAL HepG2 Assay for human Retinoic Acid Receptor Alpha (RARE), DR5 submotif (AID 2282934); conditions: HepG2 Attagene cis-factorial RARE DR5 reporter, mRNA; actives raise or lower the signal
Sequence of Retinoic acid receptor alpha (Homo sapiens) (P10276 whole entry, looked up): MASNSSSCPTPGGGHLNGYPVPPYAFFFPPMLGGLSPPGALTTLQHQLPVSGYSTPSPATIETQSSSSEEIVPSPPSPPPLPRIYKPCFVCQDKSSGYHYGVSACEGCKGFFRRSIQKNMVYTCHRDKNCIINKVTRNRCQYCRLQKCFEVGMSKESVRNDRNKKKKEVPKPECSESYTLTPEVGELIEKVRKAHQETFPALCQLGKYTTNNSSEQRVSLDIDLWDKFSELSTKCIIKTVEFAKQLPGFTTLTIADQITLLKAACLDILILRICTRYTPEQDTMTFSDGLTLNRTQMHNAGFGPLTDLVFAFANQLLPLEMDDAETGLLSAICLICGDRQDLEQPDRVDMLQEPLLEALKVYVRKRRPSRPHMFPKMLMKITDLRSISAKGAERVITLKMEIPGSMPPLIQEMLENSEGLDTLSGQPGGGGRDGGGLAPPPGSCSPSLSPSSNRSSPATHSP
Summary of the method: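 HepG2 cells transiently transfected with multiplexed reporter units under cis (DR5 RARE) promoters, so endogenous transcription factor activity is measured. After 24 h compound exposure, reporter mRNA is quantified by RT-PCR with fluorescent labelling and capillary electrophoresis; bidirectional fitting versus DMSO.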

Measured: AC50

CC(=N[Si](C)(C)C)O[Si](C)(C)C
inactive: [1] | [2] | [3] | [4] | [5] | [6] | [7]

CC(=O)c1cccnc1
inactive: [1] | [2] | [3] | [4] | [5] | [6] | [7]

CCC(C)C1CCCCC1=O (stereo not drawn)
inactive: [1] | [2] | [3] | [4] | [5] | [6] | [7] | [8]

O=Cc1ccccc1O
inactive: [1] | [2] | [3] | [4] | [6] | [7]
active: [5] 48.5 µM

CCCC[N+](C)(CCCC)CCCC
inactive: [1] | [2] | [3] | [4] | [5] | [6] | [7] | [8]

C#C[C@]1(O)CC[C@H]2[C@@H]3CCc4cc(O)ccc4[C@H]3CC[C@@]21C
inactive: [9] | [1] | [2] | [3] | [4] | [5] | [6] | [7] | [8]
active: [1] 66.9 µM and 26.4 µM and 37 µM | [2] 158 µM | [3] 26.4 µM and 26 µM and 26.2 µM | [4] 100 µM and 34 µM | [5] 19.8 µM and 9.23 µM | [6] 47.3 µM | [7] 167 µM and 46.7 µM | [8] 75.6 µM and 48.6 µM

O=C(c1ccc(OCCN2CCCCC2)cc1)c1c(-c2ccc(O)cc2)sc2cc(O)ccc12
inactive: [9] | [1] | [2] | [4] | [5] | [6] | [7] | [8]
active: [1] 11.1 µM and 14.7 µM | [2] 15.2 µM | [4] 20.3 µM and 19.9 µM | [5] 19.3 µM | [6] 17.5 µM and 16.9 µM and 13.1 µM | [7] 11.1 µM and 15.4 µM

CCCC(O)C(CC)CO (stereo not drawn)
inactive: [1] | [2] | [3] | [4] | [5] | [6] | [7] | [8]

Cc1cccc(O)c1
inactive: [1] | [2] | [3] | [4] | [5] | [6] | [7]

CCCC1CCOC(C)S1 (stereo not drawn)
inactive: [1] | [2] | [3] | [4] | [5] | [6] | [7] | [8]

CCC(C)(C)C1CCC(OC)CC1 (stereo not drawn)
inactive: [1] | [2] | [3] | [4] | [5] | [6] | [7]

CCCCCC1C(=O)CCC1CC(=O)OC (stereo not drawn)
inactive: [1] | [2] | [3] | [4] | [5] | [6] | [7]

CCCCCCCCOC(C)=O
inactive: [1] | [2] | [3] | [4] | [5] | [6] | [7]

COc1ccc(N)c(C)c1
inactive: [1] | [2] | [3] | [4] | [5] | [7]
active: [6] 70 µM | [8] 151 µM

NC(N)=NC(N)=NCCc1ccccc1
inactive: [1] | [2] | [3] | [4] | [5] | [6] | [7]
active: [8] 36.4 µM

Cc1ccccc1S
active: [1] 72.3 µM | [4] 75.5 µM | [6] 36.6 µM
inactive: [2] | [3] | [5] | [7] | [8]

O=C1OC2(c3ccc(O)cc3Oc3cc(O)ccc32)c2ccccc21
active: [5] 25.9 µM
inactive: [1] | [2] | [3] | [4] | [6] | [7] | [8]

CCCCOCC(C)OCC(C)O (stereo not drawn)
inactive: [1] | [2] | [3] | [4] | [5] | [6] | [7] | [8]

CC1(C)CC(=O)CC(C)(C)N1
inactive: [1] | [2] | [3] | [4] | [5] | [6] | [7]

C1COCO1
inactive: [1] | [2] | [3] | [4] | [5] | [6] | [7] | [8]

CCC(C)(C)c1cc(O)c(C(C)(C)CC)cc1O
inactive: [5] | [6] | [7] | [8]
active: [1] 5.39 µM | [2] 19.8 µM | [3] 54.3 µM | [4] 26.7 µM

CCc1cccc(O)c1
inactive: [1] | [2] | [3] | [4] | [5] | [6] | [7] | [8]

CCCCC1CCCCC(=O)O1 (stereo not drawn)
inactive: [1] | [2] | [3] | [4] | [5] | [6] | [7]

CC1=CCC(C(C)C)=CC1
inactive: [1] | [2] | [3] | [4] | [5] | [6] | [7] | [8]

CC(CO)(CO)[N+](=O)[O-]
inactive: [1] | [2] | [3] | [4] | [5] | [6] | [7] | [8]

O=C1OCc2ccccc21
inactive: [1] | [2] | [3] | [4] | [5] | [6] | [7]

CC/C(=C(\c1ccccc1)c1ccc(OCCN(C)C)cc1)c1ccccc1
inactive: [9] | [1] | [3] | [4] | [5] | [6] | [7] | [8] | [10]
active: [9] 119 µM

O=S(=O)(O)CCCN1CCOCC1
inactive: [1] | [2] | [3] | [4] | [5] | [6] | [7]

C=CCCCCCCCCC(=O)OCC
inactive: [1] | [2] | [3] | [4] | [5] | [6] | [7] | [8]
